Results published in PubChem BioAssay (NCATS).
“And” between values parts separate entries of the source, which are not always exact repeats. Identical values can stand only once. A number with no mark means an inactive call. Results filed as inconclusive are left out. A call without a number means that no potency is given here. The source made the active and inactive calls. Unless noted, the call rests on the fitted dose curve; in most records, active means well fitted curve in the direction sought with a large enough effect in the repeat runs; inconclusive means weak or mixed curves; inactive means no such curve, though single readings can be large; an effect the other way counts as inactive or inconclusive.

What was measured:
[1] = qHTS assay for small molecule disruptors of the mitochondrial membrane potential - 1 hr assay (AID 651754; calls by dose curve; further: nearly all actives have a fitted effect of over 35% in size; further: potency means the concentration at half of the fitted maximal effect)
Outline: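 Loss of mitochondrial potential shifts the cationic dye from red mitochondrial aggregates to green cytoplasmic monomers. Cells (HepG2) are treated with compound for 1 hr before a 30 min dye incubation at 37C.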

[2] = qHTS assay for small molecule disruptors of the mitochondrial membrane potential - 5 hr assay (AID 651755; calls by dose curve; further: nearly all actives have a fitted effect of over 40% in size; further: potency means the concentration at half of the fitted maximal effect)
Outline: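 Membrane-potential dye readout: red aggregate (540 ex/590 em) versus green monomer (490 ex/535 em) fluorescence after 30 min dye loading, following 5 hr compound exposure at 37C of overnight-plated HepG2 cells.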

[3] = target: Peroxisome proliferator-activated receptor alpha (Homo sapiens) (UniProt Q07869); assay: qHTS assay for small molecule agonists of the peroxisome proliferator-activated receptor alpha (PPARalpha) signaling pathway (AID 651778; active means well fitted curve in the direction sought with a large enough effect; an effect the other way counts as inactive or inconclusive); settings: PathHunter PPARalpha complementation, chemiluminescence, 6 h; hits give high values
Outline: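 Chemiluminescence from complemented enzyme reported PPARalpha activation in cells after 6 hr of compound treatment at 37 C. The detection reagent was incubated for 60 min at room temperature, and compounds were scored as agonists.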

[4] = target: Nuclear receptor ROR-gamma (Homo sapiens) (UniProt P51449); assay: qHTS assay for small molecule antagonists of the retinoid-related orphan receptor gamma (ROR-gamma) signaling pathway (AID 651802; active means well fitted curve in the direction sought with a large enough effect; an effect the other way counts as inactive or inconclusive;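 further: CHO cells with doxycycline-induced ROR-gamma expression; series mostly up to about 92 µM; nearly all actives have a fitted effect of over 60% in size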)
Outline: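 Steps: cells dispensed; compound or DMSO transferred by pin tool; doxycycline added to induce the ROR response element-driven luciferase; plates held 16hr at 37C; ONE-Glo added and luminescence measured.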

[5] = qHTS assay for small molecule antagonists of the retinoid-related orphan receptor gamma (ROR-gamma) signaling pathway - cell viability counter screen (AID 720652);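 further: CHO reporter cells with doxycycline-induced ROR-gamma expression; series mostly up to about 92 µM; compound exposure lasted 16 hr before ATP read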
Outline: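 Steps: seed CHO cells bearing TET-inducible ROR and ROR response element-luciferase; rest 5 hr at 37 C; add compound, then doxycycline; incubate 16 hr; add CellTiter-Glo and read luminescence as ATP-based viability.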

[6] = qHTS assay for small molecule agonists of the antioxidant response element (ARE) signaling pathway measured by Nrf2-dependant transcriptional activity - cell viability counter screen (AID 720653); settings: ARE-bla HepG2 viability, CellTiter-Glo ATP luminescence, 16 h; hits give low values
Outline: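 Cytotoxicity counter screen: intracellular ATP quantified by CellTiter-Glo luminescence in the same ARE-bla HepG2 plates, after 16 h compound exposure and a 2 h beta-lactamase substrate step.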

[7] = target: Tumor necrosis factor (Homo sapiens) (UniProt P01375); assay: qHTS assay to identify small molecules that stimulate Tumor Necrosis Factor-alpha (TNF-alpha) secretion (AID 651757; active means well fitted curve in the direction sought with a large enough effect in the signal ratio; the % refers to the signal ratio)
Outline: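 Human monocytic THP-1 cells are plated, treated with compound and held at 37 C for 17 hrs. Labeled anti-TNF-alpha antibody mixture is then added; after 3 hr at room temperature, TR-FRET signal reports secreted TNF-alpha.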

[8] = qHTS assay for environmental chemicals that activate the Aryl hydrocarbon Receptor (AhR) signaling pathway (AID 651777; active means well fitted curve in the direction sought with a large enough effect; an effect the other way counts as inactive or inconclusive; further: nearly all actives have a fitted effect of over 15% in size); settings: 1A2-DRE human hepatoma cells, luciferase, 24 h; activation: hits give high values
Outline: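 Concentration–response screening used 1,200 1A2-DRE cells per well, 24 hr compound exposure (37 C, 5% CO2), and One-Glo luminescence as the AhR-driven CYP1A2 reporter signal.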

[9] = qHTS assay for small molecule agonists of the antioxidant response element (ARE) signaling pathway measured by Nrf2-dependant transcriptional activity (AID 720636);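 further: HepG2 cells with an ARE-driven luciferase reporter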
Outline: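 Attachment 6 hr at 37 C, then compound versus DMSO vehicle for 16 hr in ARE-luc HepG2 cells (1% dialyzed FBS); luminescence recorded 30 min after ONE-Glo addition at room temperature.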

[10] = qHTS assay to identify small molecules that stimulate interleukin-8 (IL-8) secretion (AID 651758; active means well fitted activation curve with a large enough effect in the signal ratio; the % refers to the signal ratio)
Outline: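 Secreted IL-8 measured homogeneously by TR-FRET (two labelled anti-IL-8 antibodies, 1-3 h at room temperature) after a 16 h, 37 C compound treatment of THP-1 cells at 2000 cells/well.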

Sequence of Tumor necrosis factor (Homo sapiens) (P01375 whole entry, looked up): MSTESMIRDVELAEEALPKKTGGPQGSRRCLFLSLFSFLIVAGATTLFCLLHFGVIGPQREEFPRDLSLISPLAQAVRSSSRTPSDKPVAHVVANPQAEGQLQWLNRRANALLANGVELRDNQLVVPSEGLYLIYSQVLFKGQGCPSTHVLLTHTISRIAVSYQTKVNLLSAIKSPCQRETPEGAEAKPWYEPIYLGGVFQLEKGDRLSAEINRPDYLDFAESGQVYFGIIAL
Sequence of Nuclear receptor ROR-gamma (Homo sapiens) (P51449 whole entry, looked up): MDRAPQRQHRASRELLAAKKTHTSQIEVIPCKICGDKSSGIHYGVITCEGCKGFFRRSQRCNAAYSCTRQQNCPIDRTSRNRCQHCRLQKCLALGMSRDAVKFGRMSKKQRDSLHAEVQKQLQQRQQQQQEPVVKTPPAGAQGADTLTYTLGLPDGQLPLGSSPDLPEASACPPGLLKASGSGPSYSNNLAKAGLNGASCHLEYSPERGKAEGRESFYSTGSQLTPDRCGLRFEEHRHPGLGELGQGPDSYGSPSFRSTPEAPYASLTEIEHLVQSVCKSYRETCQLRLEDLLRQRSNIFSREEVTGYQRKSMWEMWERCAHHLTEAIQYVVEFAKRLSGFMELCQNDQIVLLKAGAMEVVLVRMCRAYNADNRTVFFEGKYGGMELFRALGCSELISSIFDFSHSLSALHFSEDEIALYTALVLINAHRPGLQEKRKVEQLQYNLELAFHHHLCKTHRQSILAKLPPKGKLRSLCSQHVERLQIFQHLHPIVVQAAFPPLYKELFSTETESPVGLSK
Sequence of Peroxisome proliferator-activated receptor alpha (Homo sapiens) (Q07869 whole entry, looked up): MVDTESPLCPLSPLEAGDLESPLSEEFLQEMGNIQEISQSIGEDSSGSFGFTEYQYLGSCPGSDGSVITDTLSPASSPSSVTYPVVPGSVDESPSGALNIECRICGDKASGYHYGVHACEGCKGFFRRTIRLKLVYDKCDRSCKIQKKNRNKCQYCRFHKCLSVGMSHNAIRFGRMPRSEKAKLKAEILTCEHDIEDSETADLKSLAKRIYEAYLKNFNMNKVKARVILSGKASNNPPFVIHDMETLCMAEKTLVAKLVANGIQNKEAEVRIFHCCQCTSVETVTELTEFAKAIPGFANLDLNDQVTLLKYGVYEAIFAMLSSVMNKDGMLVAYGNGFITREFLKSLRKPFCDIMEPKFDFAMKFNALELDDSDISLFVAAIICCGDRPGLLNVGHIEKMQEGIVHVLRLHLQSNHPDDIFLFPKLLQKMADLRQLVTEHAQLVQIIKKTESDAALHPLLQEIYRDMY

Clc1ccccn1
Potency [1]: inactive | Potency [2]: inactive | max response [3]: -1.35% | Potency [4]: inactive | Potency [5]: inactive | max response [6]: -1.74%

O=C1NC(=O)c2cc([N+](=O)[O-])ccc21
Potency [1]: inactive | Potency [7]: inactive | activation [8]: -0.349% | max response [3]: -3.3% | Potency [4]: inactive | outcome [9]: inactive | Potency [5]: inactive | max response [6]: -3.07%

CCCCCNCCCCC
Potency [1]: inactive | Potency [7]: inactive | Potency [10]: inactive | activation [8]: 0.294% and -0.372% | max response [3]: -4.45% and 0.112% | Potency [4]: inactive | outcome [9]: inactive | max response [6]: -0.347% and -3.31%

CO[Si](CCCNCCC[Si](OC)(OC)OC)(OC)OC
Potency [1]: inactive | Potency [10]: inactive | activation [8]: -0.757% | max response [3]: -5.87% | Potency [4]: inactive | outcome [9]: inactive | Potency [5]: inactive | max response [6]: -1.66%

CN(C)CCCCl
Potency [1]: inactive | Potency [7]: inactive | max response [3]: -1.33% | Potency [4]: inactive | outcome [9]: inactive | Potency [5]: inactive | max response [6]: 19.9%

NS(=O)(=O)O
Potency [1]: inactive | Potency [2]: inactive | activation [8]: 0.965% | max response [3]: -1.54% | Potency [5]: inactive | max response [6]: 3.57%

COC(=O)CCC(=O)OC
Potency [1]: inactive | Potency [10]: inactive | max response [3]: 7.56% | Potency [4]: inactive | outcome [9]: inactive | Potency [5]: inactive | max response [6]: -12.8%

C=C(C)C1CC=C(C)C(OC(C)=O)C1 (configuration not stated)
Potency [1]: inactive | Potency [10]: inactive | activation [8]: 0.261% | max response [3]: -3.58% | Potency [4]: inactive | outcome [9]: inactive | max response [6]: 1.71%

O=[N+]([O-])c1cccc(Cl)c1
Potency [1]: inactive | Potency [7]: inactive | activation [8]: 0.317% | max response [3]: -3.34% | Potency [4]: inactive | outcome [9]: inactive | Potency [5]: inactive | max response [6]: -6.97%

Nc1cccc(N)c1
Potency [1]: 21.1 µM (active) | Potency [7]: inactive | activation [8]: 4.51% | max response [3]: -0.676% | outcome [9]: inactive | Potency [5]: inactive | max response [6]: -7.64%

C[C@@H]1O[C@@H](O[C@@H]2[C@@H](O)[C@H](OCCc3ccc(O)c(O)c3)O[C@H](CO[C@@H]3O[C@H](CO)[C@@H](O)[C@H](O)[C@H]3O)[C@H]2OC(=O)/C=C/c2ccc(O)c(O)c2)[C@H](O)[C@H](O)[C@H]1O
Potency [1]: inactive | Potency [2]: inactive | max response [3]: 0.275% | Potency [4]: inactive | outcome [9]: inactive | max response [6]: -6.98%

CCCCCCCCN
Potency [1]: inactive | Potency [7]: inactive | Potency [10]: inactive | activation [8]: 1.65% | max response [3]: -3.65% | Potency [4]: inactive | outcome [9]: inactive | Potency [5]: inactive | max response [6]: 1.34%

Nc1cc(Cl)c([N+](=O)[O-])cc1O
Potency [1]: 33.5 µM (active) | Potency [2]: 33.5 µM (active) | activation [8]: 6.24% | max response [3]: -6.88% | Potency [5]: inactive | max response [6]: -1.27%

Nc1cc(Cl)c(N)c(Cl)c1
Potency [1]: inactive | Potency [2]: inactive | max response [3]: 1.23% and -1.85% | Potency [4]: inactive | Potency [5]: inactive | max response [6]: -6.05% and -8.26%

CC(=O)c1cc(C)oc1C
Potency [1]: inactive | Potency [7]: inactive | activation [8]: 0.74% | max response [3]: -8.47% | Potency [4]: inactive | outcome [9]: inactive | max response [6]: 1.5%

ICCc1ccccc1
Potency [2]: inactive | Potency [7]: inactive | Potency [10]: inactive | activation [8]: 3.65% | max response [3]: -1.29% | Potency [4]: inactive | outcome [9]: inactive | Potency [5]: inactive | max response [6]: 3.37%

Cc1ccccc1Br
Potency [2]: inactive | Potency [7]: inactive | activation [8]: -0.782% | max response [3]: -3.06% | Potency [4]: inactive | outcome [9]: inactive | Potency [5]: inactive | max response [6]: -8.12%

Cc1cccc2sc(N)nc12
Potency [2]: inactive | Potency [7]: inactive | max response [3]: -1.18% | Potency [4]: inactive | outcome [9]: inactive | Potency [5]: inactive | max response [6]: -5.19%

C=CC(=O)NC(C)C
Potency [2]: inactive | Potency [7]: inactive | Potency [10]: inactive | activation [8]: -0.429% | max response [3]: -6.08% | outcome [9]: inactive | max response [6]: -7.91%
